Among the data in PubChem BioAssay (Tox21) are outcome values, retold here.

Calls of active or inactive are those of the source. The call rests on the fitted dose curve; in most records, active means well fitted curve in the direction sought with a large enough effect in the repeat runs; inconclusive means weak or mixed curves; inactive means flat fitted curve, though single readings scatter.

This test in a line: qHTS assay to test for compound auto fluorescence at 535 nm (green) in HEK293 cells (AID 720680). Conditions: green autofluorescence 485/535 nm; series mostly up to 91.3 µM. In general terms: qHTS replaces the single test concentration by a dilution series.
`Cc1c(Cl)c(=O)oc2cc(OP(=O)(OCCCl)OCCCl)ccc12`: the molecule was classed as inactive.

For the molecule `O=S(=O)(c1ccc(Cl)cc1)c1ccc(Cl)cc1`, the result was inactive.

Regarding `N#C/C=C/C#N`, the molecule was classed as inactive.

For the molecule `O=C(CCl)C(Cl)Cl`, the outcome was inactive.

Regarding `C=CCC1=C(C)C(OC(=O)C2C(C=C(C)C)C2(C)C)CC1=O` (centres undefined), the call was inactive.

In the case of `O=C/C(Cl)=C(/Cl)C(=O)O`, the outcome was inactive.

As for `Clc1ccc(C(c2ccccc2Cl)C(Cl)(Cl)Cl)cc1` (centres undefined), the molecule was classed as inactive.

As to `CC(=O)O[C@H]1CC[C@@]2(C)C(=CC[C@@H]3[C@@H]2CC[C@]2(C)C(=O)CC[C@@H]32)C1`, the molecule was called inactive.

Consider `O=C(O)COc1nc(Cl)c(Cl)cc1Cl`, for which the call was inactive.

With `CC(C)[C@H](C(=O)O[C@H](C#N)c1cccc(Oc2ccccc2)c1)c1ccc(Cl)cc1`, the call was inactive.

On to `CCCOCC(=Nc1ccc(Cl)cc1C(F)(F)F)n1ccnc1`, for which the outcome was inactive.

Turning to `CCCN(CC)CC1COC2(CCC(C(C)(C)C)CC2)O1` (centres undefined), the outcome was inactive.

On to `C[C@@H]1CC[C@@]2(OC1)O[C@H]1[C@@H](O)[C@H]3[C@@H]4CC[C@H]5C[C@@H](O[C@@H]6O[C@H](CO)[C@H](O[C@@H]7O[C@H](CO)[C@@H](O)[C@H](O[C@@H]8OC[C@@H](O)[C@H](O)[C@H]8O)[C@H]7O[C@@H]7O[C@H](CO)[C@@H](O)[C@H](O[C@@H]8O[C@H](CO)[C@@H](O)[C@H](O)[C@H]8O)[C@H]7O)[C@H](O)[C@H]6O)[C@H](O)C[C@]5(C)[C@H]4CC[C@]3(C)[C@H]1[C@@H]2C`, for which the result was inactive.

With `C[C@]12CC[C@H]3[C@@H](CCC4=CC(=O)CC[C@@]43C)[C@@H]1CC[C@@H]2O`, the outcome was inactive.
